Measurements published in PubChem BioAssay (NCI).
Compounds without any hit were thinned out: in the full panel of roughly 83,000, 20% have a hit.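 Note: values are percent growth. 100 is the growth of untreated cells, values between 100 and 0 indicate rising inhibition; between -100 and 0 indicates cell death.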 Values without a mark were called inactive. The source made the active and inactive calls. The calls were made as follows: active = growth percent below 10; inactive = the rest.

Experiments:
Assay in all cases: NCI-60 one-dose screen, 48 h (100 = growth as untreated, 0 = no growth, -100 = all killed)
Conditions in all cases: 10 µM unless noted
[1] = tested on: HCT-15 colon
[2] = tested on: HT29 colon
[3] = tested on: SNB-75 CNS
[4] = tested on: SNB-19 CNS
[5] = tested on: U251 CNS
[6] = tested on: PC-3 prostate
[7] = tested on: SK-MEL-5 melanoma
[8] = tested on: UACC-62 melanoma
[9] = tested on: LOX IMVI melanoma
[10] = tested on: SK-MEL-28 melanoma

SMILES	growth [1]	growth [2]	growth [3]	growth [4]	growth [5]	growth [6]	growth [7]	growth [8]	growth [9]	growth [10]
COc1ccc(CNCCN2C(=O)c3ccc4c5c(ccc(c35)C2=O)C(=O)N(CCNCc2ccc(OC)c(OC)c2OC)C4=O)c(OC)c1OC	-51.2% (active)	-45.7% (active)	-12.6% (active)	-13.6% (active)	-46.1% (active)	0.0353% (active)	-93.9% (active)	-72.2% (active)	-27.9% (active)	-7.81% (active)
Cn1nc(CC#N)c2c(=N)n(N)cnc21	111%	116%	87.4%	111%	99.4%	96.2%	111%	103%	103%	121%
Nc1n[nH]c2cccc(C#Cc3cccc(C(=O)Nc4cccc(C(F)(F)F)c4)c3)c12	64.8%	38.8%	77.9%	104%	72.8%	72.3%	53.8%	42.7%	38%	53.5%
COc1cc2c(c(O)c1Cl)C(=O)c1c(O)cc(C[C@H](C)O)cc1[C@H]2[C@H]1c2cc(C[C@H](C)O)cc(O)c2C(=O)c2c1cc(OC)c(Cl)c2O	8.82% (active)	9.65% (active)	-3.83% (active)	18%	8.26% (active)	16.7%	-65.7% (active)	0.814% (active)	7.32% (active)	38.2%
O=C1c2cccc3c(-c4ccc5c(c4)ncn5C4CCCCC4)ccc(c23)C(=O)N1c1nc2ccccc2s1	59.5%	84%	75.2%	94.6%	86.9%	73.2%	74.6%	73%	84.8%	96.6%
CC(=O)Nc1ccc(-n2cnc3cc(-c4ccc(OCCN5CCCCC5)cc4)ccc32)cc1	43.6%	2.12% (active)	88.2%	88%	44%	64.3%	79%	120%	86.8%	107%
O=C(Cn1c(C(=O)c2ccccc2)nc2ccccc21)c1ccc(F)cc1	44.4%	23.3%	48.4%	74.5%	55.1%	78.2%	60.7%	37.1%	61.3%	54%
O=C(NNc1nc2c(F)cccc2n2cccc12)c1cnccn1	26.3%	24.3%	74.3%	23.9%	18.7%	36.2%	5.96% (active)	16.5%	-32.6% (active)	8.95% (active)
NCCCCCCNc1cc(-c2cccc(OC(F)(F)F)c2)nc2ccc(N3CCCC3)cc12	-54.2% (active)	-2.69% (active)	-32.4% (active)	16.5%	-59% (active)	-5.66% (active)	-98.4% (active)	-56.9% (active)	-93.6% (active)	-83.4% (active)
CC(c1ccccc1)C(C(=O)c1ccccc1)c1ccccc1 (stereo not given)	107%	75.4%	63.9%	91%	96.3%	94.8%	98.5%	94%	82.3%	94%
CN1C(=O)NC(c2ccc3c(c2)OCO3)C=C1c1ccccc1 (stereo not given)	77.8%	84.2%	80.2%	92.5%	72%	102%	99%	89.8%	96.5%	106%
CCOC(=O)[C@@H](C)C[C@H](Cc1ccccc1)NC(=O)c1csc([C@@H](C[C@H](C(C)C)N(C)C(=O)[C@@H](NC(=O)[C@H]2C[C@H](O[Si](C)(C)C(C)(C)C)CCN2C)C(C)C)OC(C)=O)n1	-6.05% [9.25 µM] (active)	-71.7% [9.25 µM] (active)	7.94% [9.25 µM] (active)	5.09% [9.25 µM] (active)	-17.3% [9.25 µM] (active)	6.78% [9.25 µM] (active)	-14.5% [9.25 µM] (active)	4.13% [9.25 µM] (active)	4.27% [9.25 µM] (active)	24.2% [9.25 µM]
Cc1ccc(S(=O)(=O)Nn2c3c(cc(-c4nc5ccccc5s4)c2=O)CCCCCC3)cc1	97%	112%	91.9%	99.2%	99.9%	99.7%	96.2%	84.4%	95.9%	110%
CCCCCOc1ccc(/C=N/Nc2cc(C)nc3ccc(Cl)cc23)cc1	-93.8% (active)	-18.9% (active)	41%	16.9%	-75% (active)	9.76% (active)	74.2%	83.6%	-96.9% (active)	-85.8% (active)
C=C1C(=O)O[C@H]2[C@H]1CC/C(COC(=O)NCCc1c[nH]c3ccc(OC)cc13)=C\CC[C@@]1(C)O[C@@H]21	-54.7% (active)	-15.2% (active)	55.5%	51.6%	35.5%	54.7%	64.7%	21.6%	-22.4% (active)	-10.8% (active)
COc1ccccc1/C=C1\Oc2cc(OCCN3CCCC3)ccc2C1=O	39.4%	14%	90.5%	88.9%	76.1%	83%	87.2%	97.3%	68.1%	91.8%
OCc1cnc2ccccc2c1NC1CCCCCC1	98.4%	92.1%	91.4%	94.4%	92.6%	82.2%	59.7%	81.7%	89.2%	102%
O=C1C=CC(=O)N1c1cccc(Cl)c1	101%	85.9%	115%	118%	99.2%	89.2%	106%	105%	102%	108%
COc1ccc(/C=C2\Oc3cc(OCCCCCN4CCCCC4)ccc3C2=O)cc1OC	49.3%	-59.2% (active)	81%	91%	87%	79.2%	66.7%	96.2%	63.2%	99.4%
CCOC(=O)c1ccc2c(c1)ncn2-c1ccc(NC(=O)Nc2cccc(C)c2)cc1	13.6%	49.1%	87.6%	49.8%	46.1%	67.4%	83.2%	71.3%	5.37% (active)	88.7%
NS(=O)(=O)c1ccc(CCN2C(=O)C3C(C2=O)C2(Cl)C(Cl)=C(Cl)C3(Cl)C2(Cl)Cl)cc1 (stereo not given)	90.5%	85.8%	88%	101%	104%	42.3%	92.9%	75.2%	92.1%	108%
CC1=C(C(=O)/C=C/c2ccc(N(C)C)cc2)C(c2ccccc2)NC(=S)N1 (stereo not given)	105%	102%	86.9%	95.1%	101%	98.3%	99.3%	94.3%	98.5%	110%
C#Cc1cccc(NC(=O)Nc2cccc(NC(=O)CCl)c2)c1	-56.5% [8.25 µM] (active)	18% [8.25 µM]	30% [8.25 µM]	-11% [8.25 µM] (active)	-88% [8.25 µM] (active)	-26.3% [8.25 µM] (active)	-96% [8.25 µM] (active)	-61.6% [8.25 µM] (active)	-93.8% [8.25 µM] (active)	48.5% [8.25 µM]
O=C(NCCc1ccccc1)Nc1ccc2cc3ccc(NC(=O)NCCc4ccccc4)cc3nc2c1	97.1%	31.4%	17.1%	-31.8% (active)	-26.4% (active)	19.3%	60.9%	-51.2% (active)	-79.8% (active)	-29.4% (active)
COCCCN1CC(O)=C(c2nc(-c3ccc(C)cc3)cs2)C1=N	110%	128%	154%	98.6%	100%	94.3%	103%	103%	102%	159%
CC(=O)N1c2ccccc2NC2=C(C(=O)NC2(C)C)C1c1ccco1 (stereo not given)	93.1%	92.5%	73.5%	81.2%	96.5%	54.6%	64.6%	66.5%	86.4%	75.2%
